Test results as given in ChEMBL document CHEMBL3433997, “St. Jude Leishmania screening dataset” (2016).

How the values were obtained:
Type in all cases: functional
[1] = molecular target: Solute carrier family 2, facilitated glucose transporter member 1 (Homo sapiens) (UniProt P11166); experiment: ST_JUDE_LEISH: Cytotoxicity at 2uM final concentration against transgenic Leishmania Mexicana promastigotes LmGLUT1 that are glucose transport deficient and complemented with the human glucose transporter GLUT1. Activity is measured by DNA content using SYBR green in vitro
[2] = molecular target: Hexose transporter 1 (Plasmodium falciparum) (UniProt O97467); experiment: ST_JUDE_LEISH: Cytotoxicity at 2uM final concentration against transgenic Leishmania Mexicana promastigotes LmPfHT that are glucose transport deficient and complemented with the Plasmodium falciparum hexose transporter. Activity is measured by DNA content using SYBR green in vitro
[3] = molecular target: Glucose transporter (Leishmania mexicana) (UniProt O61059); experiment: ST_JUDE_LEISH: Cytotoxicity at 2uM final concentration against transgenic Leishmania Mexicana promastigotes LmGT2 that are glucose transport deficient and complemented with the L. Mexicana glucose transporter 2. Activity is measured by DNA content using SYBR green in vitro

Solute carrier family 2, facilitated glucose transporter member 1 (Homo sapiens), sequence (P11166 whole entry): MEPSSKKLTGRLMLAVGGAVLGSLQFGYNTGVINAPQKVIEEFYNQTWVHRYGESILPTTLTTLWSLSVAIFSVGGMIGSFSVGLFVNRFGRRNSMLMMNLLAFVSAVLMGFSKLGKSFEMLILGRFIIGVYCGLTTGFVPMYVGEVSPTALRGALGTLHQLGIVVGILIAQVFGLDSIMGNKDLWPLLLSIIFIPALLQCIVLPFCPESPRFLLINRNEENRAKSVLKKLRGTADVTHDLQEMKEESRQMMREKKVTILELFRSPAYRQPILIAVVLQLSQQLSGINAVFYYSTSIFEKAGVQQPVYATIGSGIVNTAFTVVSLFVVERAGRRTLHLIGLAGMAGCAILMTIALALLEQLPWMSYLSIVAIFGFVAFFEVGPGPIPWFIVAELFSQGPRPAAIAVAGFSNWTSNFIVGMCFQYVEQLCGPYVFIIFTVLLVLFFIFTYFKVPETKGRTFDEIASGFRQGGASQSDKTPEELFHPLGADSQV

| SMILES | inhibition [1] [%] | inhibition [2] [%] | inhibition [3] [%] |
| --- | --- | --- | --- |
| Fc1cccc(Nc2nc(NCc3ccc4ccsc4c3)nc(Nc3cccc(F)c3)n2)c1 | 19.2 | 18 | 10.6 |
| CC[C@H](C)CNC(=O)c1ccnc(-c2cccc(CN3CCC(N4CCCC4)CC3)c2)c1 | 0.78 | -0.95 | 0.7 |
| CN1CCN(c2ccnc3ccc(NC(=O)Nc4cccc5c(C#N)cccc45)cc23)CC1 | 2.25 | 2.35 | 2.75 |
| O=C(Nc1ccc(Cl)cc1Cl)N[C@H]1CCN(CCCCCNC(=O)C2CC2c2ccc(Cl)c(Cl)c2)C1 (some centres not stated) | 3.75 | 4.63 | 4.05 |
| CC(C)(C)C1CC(=O)CC2C(=O)N(c3ccc(Br)cc3)C(=O)C21 (configuration not stated) | 2.94 | 0.44 | -1.64 |
| Cc1cc(C=C(P(=O)(OC(C)C)OC(C)C)P(=O)(OC(C)C)OC(C)C)c2ccccc2c1O | 6.71 | 7.2 | 1.63 |
| c1cc(CN2CCCCC2)cc(-c2cccc(-c3nc4ccccc4[nH]3)c2)c1 | 1.27 | 2.94 | -0.15 |
| Cc1nc(-c2cccc(Nc3nccc(NCC(O)c4cccc(F)c4)n3)c2)cs1 (configuration not stated) | -0.89 | -0.36 | -3.57 |
| CC(C)C(=O)Nc1c(F)cc(F)cc1CCc1ccc(O)cc1 | 7.29 | 8.12 | 5.01 |
| COc1ccc(-c2ccc(S(=O)(=O)Nc3cc4c(cc3OC(C)C)CCNCC4)cc2)cc1 | -2.14 | -1.7 | -2.37 |
| CN(C)Cc1cccc(-c2ccc(NC(=O)c3ccc4c(=O)n(Cc5ccoc5)cnc4c3)cc2)c1 | 63.7 | 54.6 | 24.1 |
| CCCCCN1CCC(NC(=O)c2ccc(C(=O)Nc3ccc(C(C)C)cc3)cc2)CC1 | -0.86 | -0.06 | -5.29 |
| Cc1c(Cc2ccc(C(C)C)cc2)cnc2nc(N)nc(N)c12 | 1.34 | 0.5 | 1.42 |
| COc1cc2c(c(Cl)c1OC)CCN(C(=O)C(F)(F)F)CC2c1ccccc1 (configuration not stated) | 6.36 | 5.47 | 4.64 |
| Cc1c(CNCCCNc2nc3ccccc3[nH]2)sc(C(F)F)c1Br | 3.07 | 0.8 | 1.17 |
| CC(C)(C)c1ccc(CNC(=O)c2cc(CNC3CCNCC3)ccc2O)cc1 | 1.45 | 1.01 | 0.22 |
| Cc1ccc(-n2c(C)cc(C(=O)CN3C(=O)NC(Cc4ccccc4)C3=O)c2C)cc1 (configuration not stated) | 0.81 | -1.87 | 0.55 |

| SMILES | inhibition [1] [%] | inhibition [2] [%] | inhibition [3] [%] |
| --- | --- | --- | --- |
| O=C(Nc1ccc(-c2cncc(NCCCN3CCCC3)c2)cc1)c1ccccc1 | 1.36 | 1.48 | 1.55 |
| CCCNCc1ccc(-c2ccc(CN(CCOC)C(=O)c3cccc(C#N)c3)cc2)nc1 | 1.66 | 1.45 | 3.74 |
| CC(C)CC(=O)N(Cc1ccc(-c2ccc(CNC3Cc4ccccc4C3)cc2)cc1)C1CCNCC1 | 8.37 | 5.79 | 10.6 |
| N#Cc1ccc(S(=O)(=O)N2C(c3cccc([N+](=O)[O-])c3)C(C(=O)c3ccccc3)N(C3CCCCC3)C2c2cccc([N+](=O)[O-])c2)cc1 (configuration not stated) | 7.88 | 7.58 | 7.58 |
| CCN(CC)CCCN(CCCN(CC)CC)c1cc(C)nc(Nc2ccc3cc(Br)ccc3c2)n1 | 1.34 | 4.9 | 3.03 |
| CC(C)(Cc1ccc(Cl)cc1)NCCCCCCNCCc1ccc(O)c(O)c1 | -0.5 | -2.96 | -1.18 |
| COc1ccc2nc(C)cc(Nc3ccc(Cl)c(Cl)c3)c2c1 | 7.6 | 14.2 | 17.3 |
| COc1ccc(C)cc1NC(=O)CSc1nc2cccnc2n1C1CCCCC1 | 5.9 | 4.88 | 3.28 |
| CCOc1cc2ccccc2cc1CNCCCCCCNCc1cc2ccccc2cc1OCC | 5.01 | 7.4 | 0.64 |
| CCc1c(C)c2ccc3c(c2oc1=O)CN(CCc1ccc(F)cc1)CO3 | 6.07 | 6.16 | 5.28 |
| CN(C)c1ccc(/N=C2/N/C(=N/c3ccc(N(C)C)cc3)c3ccccc32)cc1 | 4.81 | 6.38 | 3.25 |
| COc1ccc2ccc(F)c(CC(=O)N3CCOC(CNCc4cccc(-c5ccc(F)cc5)n4)C3)c2n1 (configuration not stated) | -1.79 | 0.05 | -0.12 |
| CCOc1ccccc1CNc1nccc(NCCc2cn(C)c3ccccc23)n1 | 7.77 | 3.5 | 2.49 |
| Cc1c[nH]c(CCNC(=O)c2cc(-c3ccc(Cl)cc3)cs2)n1 | 2.64 | 0.26 | 2.79 |
| N#Cc1cccc(NC(=O)Nc2ccc(-c3csc(-c4nc5ccccc5[nH]4)c3)cc2)c1 | 7.99 | 9.33 | 3.91 |
| N=C(N)NC(=O)Nc1cc(Cl)c(Cl)c(Br)c1 | 6.7 | 5.82 | 2.08 |
| O=C(Nc1cccc(F)c1)NC1CCN(c2ccnc3cc(Cl)ccc23)CC1 | 2.51 | 1.28 | 1.75 |
